# Screening results (PubChem)
# Rows were chosen to be rich in hits. Some 2.5% of all compounds tested hit in one or more screens of this group.
# sEH inh: soluble epoxide hydrolase inhibitors, primary screen, biochemical, human sEH. hit rate 0.34% among 91,000. recombinant human sEH enzymatic activity assay. inhibition, % at 2 µM. AID 707, 2007. Bifunctional epoxide hydrolase 2 (Homo sapiens), P34913; in the data active means inhibition above about 80%
# Target sequence (P34913 whole entry, looked up): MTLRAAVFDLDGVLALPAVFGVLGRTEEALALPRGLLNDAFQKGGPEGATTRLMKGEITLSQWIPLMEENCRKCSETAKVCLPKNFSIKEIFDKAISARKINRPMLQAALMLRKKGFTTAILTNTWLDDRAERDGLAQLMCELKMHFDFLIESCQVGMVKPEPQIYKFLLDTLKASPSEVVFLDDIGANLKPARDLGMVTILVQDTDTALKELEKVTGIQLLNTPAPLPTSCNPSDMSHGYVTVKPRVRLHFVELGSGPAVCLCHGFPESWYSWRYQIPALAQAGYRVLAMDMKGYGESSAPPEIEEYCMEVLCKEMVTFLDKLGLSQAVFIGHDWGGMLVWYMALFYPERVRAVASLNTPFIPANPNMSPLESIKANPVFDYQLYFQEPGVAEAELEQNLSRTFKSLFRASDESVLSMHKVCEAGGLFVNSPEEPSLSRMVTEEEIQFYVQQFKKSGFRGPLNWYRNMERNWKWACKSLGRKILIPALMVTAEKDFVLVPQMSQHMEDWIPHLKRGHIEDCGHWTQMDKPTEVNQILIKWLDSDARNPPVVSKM
# MRP-1 activ: H69AR viability gain despite doxorubicin, primary screen, MRP-1 activator project, H69AR cells, CellTiter-Glo; AID 799, 2007; hit rate 0.61% among 140,000; viability rescue; viability increase, % at 10 µM;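 active means viability gain under doxorubicin at or above a set limit, the compound median plus 3 SD, cut at about 4.7% in these data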;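 further: MRP-1 overexpressing cells given doxorubicin 25 µM after compound pretreatment; 18-22 h compound pretreatment then 72 h with doxorubicin before readout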
# sdo1 growth: growth rescue of sdo1-depleted yeast, primary screen, S. cerevisiae, bone marrow failure model; S. cerevisiae sdo1-depleted JHY4D growth rescue, OD600 30 h; stronger effect = higher value; pdr5 snq2 efflux-pump mutant strain; z-score at 10 µM; hit rate 0.21% among 140,000; AID 817, 2007;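 active means z-score above 3 at both the 24 hr and the 30 hr optical density reads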
# sEH act: soluble epoxide hydrolase activators, primary screen, biochemical, human sEH | purified human sEH enzymatic activity, activator screen | activation, % at 2 µM | hit rate 0.04% among 91,000 | AID 717, 2007; in the data active means activation above about 37%
# Measles CPE: compounds protecting cells from measles virus cytopathic effect, primary screen, measles RdRp inhibitor project, single point, MLSMR library, absorbance; AID 841, 2007; hit rate 1.5% among 140,000; protection (pct of control), % at 4 µM; Measles virus-infected cells, CPE protection; in the data active means protection mostly above about 24%, no sharp cut-off; inactive means mostly below about 26%
# MRP reversal: reversal of MRP1-mediated doxorubicin resistance, primary screen, H69AR cells, doxorubicin co-treatment | differential viability (reversal), % at 10 µM | H69AR cells + 2 uM doxorubicin, CellTiter-Glo, 72 h | hit rate 0.04% among 85,000;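 active means viability drop by adding the cancer drug above about 55%, with treated viability meeting a 40% cutoff, limit read from the data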;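 further: larger differential means the compound sensitizes cells more to doxorubicin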
# Numbers stand for hits; n = inactive; x = no result shown.
SMILES,sEH inh,MRP-1 activ,sdo1 growth,sEH act,Measles CPE,MRP reversal
COC(=O)/C(=N\Nc1ccc(Cl)cc1)Sc1nnc(-c2ccc(OC)cc2)n1C,x,n,n,x,n,x
CCCCCCC(=O)NNC(=O)CC(=O)Nc1ccccc1C(=O)O,x,n,n,x,n,x
Cc1nn(-c2ccccc2)c(C)c1NC(=O)COc1ccc(Br)cc1Cl,x,n,n,x,n,x
CCOC(=O)c1sc(NC(=O)CSc2nncs2)c(C(=O)OCC)c1C,x,n,n,x,n,n
COC(=O)CNC(=O)c1nn(-c2cccc(OC)c2)c(=O)c2ccccc12,x,n,n,x,44,n
O=C(NCc1cccnc1)C1CCCN(S(=O)(=O)c2ccc(Br)cc2)C1 (stereo not given),n,n,n,n,n,n
CCn1c(COc2ccc(Cl)cc2)nnc1SCc1ccc(C#N)cc1,n,n,n,n,n,n
CC1CN(c2nc3c(c(=O)n(Cc4ccc(Cl)cc4)c(=O)n3C)n2C)CC(C)O1 (stereo not given),x,n,n,x,n,57
CC1(C)O[C@@H]2C[C@H]3[C@@H]4C[C@H](F)C5=CC(=O)C=C[C@]5(C)[C@@]4(F)[C@@H](O)C[C@]3(C)[C@]2(C(=O)CO)O1,x,n,n,x,n,n
CC1=C(C(=O)Nc2ccccc2)C(c2ccc(C)o2)N2C(=O)CSC2=N1 (stereo not given),n,11.2,n,n,n,n
O=C(Nc1ccc(Cl)cc1)c1cc(S(=O)(=O)N2CCOCC2)cs1,n,n,n,n,78.3,n
COc1ccc2c(c1)SCCC2=O,n,n,n,n,34,x
O=C(CCN1C(=O)/C(=C/c2ccccc2)SC1=S)NNC(=O)c1cccnc1,x,6.6,n,x,n,x
O=C(NCc1nc2ccccc2[nH]1)c1ccco1,n,n,n,n,n,n
O=C(CN1CCCCC1)Nc1ccc(F)c(Cl)c1,x,n,n,x,56,n
Cn1c(=O)c2c(-c3ccccc3)n(Cc3ccccn3)cc2n(C)c1=O,n,n,n,n,n,n
O=c1cc(-c2ccccc2)c2ccccc2[nH]1,n,n,n,n,76,n
Cc1nn(Cc2cccc(C(=O)N3N=C(C(F)F)CC3(O)C(F)F)c2)c(C)c1[N+](=O)[O-] (stereo not given),n,n,n,n,42,x
CCOC(=O)N1CCC(NC(=O)C2CCN(c3ccc(N4CCOCC4)nn3)CC2)CC1,x,n,n,x,47.5,n
O=C1C(c2ccncc2)N(CCC2=CCCCC2)C(=O)CN1C1CCCCC1 (stereo not given),n,n,n,n,n,n
CCN(CC)S(=O)(=O)c1cccc(NC(=O)c2ccc(-n3nc(C)cc3C)cc2)c1,x,n,n,x,n,x
COC(=O)C1(C)Nc2ccccc2C(=O)N1c1ccccc1C (stereo not given),n,n,n,n,41,x
COCC(=O)N(C)C1(c2nnnn2CCOC(=O)Nc2cccc3ccccc23)CCCC1,n,n,n,n,n,n
Cc1ccc(S(=O)(=O)N2CCN(CC(=O)N(CC(C)C)c3c(N)n(CC(C)C)c(=O)[nH]c3=O)CC2)c(C)c1,x,n,n,x,n,x
Cn1cc(Br)c(C(=O)NNC(=O)c2ccccc2)n1,x,n,n,x,n,x
SMILES,sEH inh,MRP-1 activ,sdo1 growth,sEH act,Measles CPE,MRP reversal
O=C(CCc1ccc(S(=O)(=O)NCc2ccccc2)cc1)NCC1CCCO1 (stereo not given),x,n,n,x,n,x
Cc1cccnc1NC(=O)C12CCC(C)(C(=O)O1)C2(C)C (stereo not given),n,n,n,n,n,n
Fc1ccc(C2=Nn3c(nnc3-c3n[nH]c4c3CCC4)SC2)cc1,n,n,n,n,36,n
CC1=C(C(=O)NCc2ccccn2)C2(CCC(C)CC2)OC1=O (stereo not given),n,n,n,n,n,n
CC1(C)Cc2c(sc3nc(SCC#N)n(C4CCCCC4)c(=O)c23)CO1,x,x,x,x,x,n
Cn1c(-c2ccccc2)cnc1SCC(=O)N1CCCCC1,n,n,n,n,18,n
CC1(C)CC(=O)C(=C2SCCCS2)C(=O)C1,x,n,n,x,n,x
CCCn1nnc(NC(=O)C(C)Oc2ccc(Cl)cc2Cl)n1 (stereo not given),n,n,n,n,47.0,n
Nc1n[nH]c(-c2ccccc2)c1-c1ccccc1,x,n,n,x,n,n
CCc1ccc(N(C(=O)Cn2nnc(-c3ccccc3)n2)C(C(=O)NC2CCCCC2)c2ccccn2)cc1 (stereo not given),x,n,n,x,n,x
O/N=C1/C2C3CC4C5C3C1C5C1(OCCO1)C42 (stereo not given),x,n,n,x,51,n
Cc1noc(/C=C/N(C)C)c1S(=O)(=O)N1CCCC(C(=O)NCc2cccs2)C1 (stereo not given),n,10,n,n,n,n
CN1c2ccccc2C(C)(C)C12CC(c1ccc(S(=O)(=O)N3CCCCC3)cc1)=NO2 (stereo not given),x,n,n,x,63,x
Cc1cc(=O)[nH]c2ccccc12,n,n,n,n,n,n
c1cc(CNCCCN2CCOCC2)ccn1,n,n,n,n,n,n
CSc1nc(-c2ccc(Cl)cc2Cl)[nH]c(=O)c1C#N,x,n,n,x,55,x
CCCNC(=O)Nc1ccc2c(c1)N(C)C(=O)c1ccccc1S2,n,n,n,n,60,n
COc1ccccc1NC(=O)Nc1nnc(C(C)C)s1,x,n,n,x,55,n
CS(=O)(=O)N1CCC(C(=O)Nc2ccc3c(c2)OCO3)CC1,n,n,n,n,n,n
COc1ccc(C2CC(c3ccccc3)=NN2C(=O)COC(=O)c2cccnc2)cc1 (stereo not given),x,n,n,x,n,x
COC(=O)c1ccc(NC(=O)Cn2nc(-c3ccncc3)nc2SCC(=O)Nc2nccs2)cc1,n,n,n,n,n,x
CC(C)C(=O)c1cn(CC(=O)N2CCCc3ccccc32)c2ccccc12,n,n,n,n,n,n
O=S(=O)(c1ccc(S(=O)(=O)N2CCCC2)cc1)N1CCCCCC1,x,n,n,x,n,n
CCCCOc1ccc(-c2nc(-c3cccnc3)no2)cc1,x,n,n,x,n,n
O=C(/C=C/Nc1ccc(Cc2ccc(N/C=C/C(=O)C(F)(F)F)cc2)cc1)C(F)(F)F,x,n,n,x,n,x
SMILES,sEH inh,MRP-1 activ,sdo1 growth,sEH act,Measles CPE,MRP reversal
O=C1c2cccc3cccc(c23)C(=O)N1CCN1CCN(CC(O)COc2ccc3ccccc3c2)CC1 (stereo not given),x,n,n,x,57,x
CC(C)N1C(=O)CCC1C(=O)NCCc1ccc(Cl)cc1 (stereo not given),x,n,n,x,29.9,n
Cc1noc(C)c1COc1ccc(C(=O)OCC(=O)N2CC3(C)CC2CC(C)(C)C3)cc1 (stereo not given),n,n,n,n,51.2,n
Cc1ccc(/C=C2\SC(=S)N(CCC(=O)NNC(=O)c3cccnc3)C2=O)cc1,x,8.7,n,x,n,x
CCOC(=O)Cc1csc(NC(=O)CSc2cc(Cl)ccc2Cl)n1,x,n,n,x,29.1,x
CCN(CC(=O)Nc1ccccc1OC)C(=O)COc1ccc2ccccc2c1,x,n,n,x,n,x
COc1ccc(C2CC(c3ccccc3)=NN2C(=O)COC(=O)c2cccnc2Cl)cc1 (stereo not given),x,5.4,n,x,n,x
